High-throughput results from PubChem.
The list is not random: actives were taken first. Their share in the collection is about 7.4%.
hNpr1 antagonist: Natriuretic polypeptide receptor (hNpr1) antagonism - Primary qHTS; Atrial natriuretic peptide receptor 1 (Homo sapiens), P16066; HEK293 hNpr1 GloSensor cGMP, ANP-stimulated luminescence; Potency, µM (doses to about 46.3 µM), for the others: top-dose activity change, negative = inhibition, most hits filed as inhibitors; 76,000 compounds, 1.6% hits; calls by dose curve; further: nearly all actives have a fitted effect of over 60% in size
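HEK293 cells stably expressing human Npr1 and cGMP GloSensor pGS-40F, loaded 2 h with 2% GloSensor reagent, given compound 30 min at room temperature. Luminescence read before and 20 min after 0.1 nM hNppA.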
HEK cytotox: Cytotoxic Profiling in HEK 293 Cell Line of Diverse Libraries Using Quantitative High-Throughput Screening; HEK 293 viability, ATP luminescence (CellTiter-Glo), 48-72 h; Potency, µM (doses to about 115 µM), inactives show at the top dose activity change, negative = cytotoxicity, most hits filed as inhibitors; 94,000 compounds, 6.6% hits; further: nearly all actives have a fitted effect of over 60% in size
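Viability of HEK 293 cells, plated at 250 cells/well, was judged by cellular ATP after compound treatment for 48 or 72 hr. Luminescence was imaged 10 min after CellTiter-Glo addition at room temperature.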
FLuc inh: Firefly luciferase inhibition profiling of diverse chemical library using quantitative high-throughput screening; Potency, µM (doses to about 115 µM), usual class: inhibitors; Luciferin 4-monooxygenase (Photinus pyralis), P08659; purified P. pyralis luciferase, luminescence, biochemical; 76,000 compounds, 2.5% hits; further: nearly all actives have a fitted effect of over 65% in size
Target sequence (P08659 whole entry, looked up): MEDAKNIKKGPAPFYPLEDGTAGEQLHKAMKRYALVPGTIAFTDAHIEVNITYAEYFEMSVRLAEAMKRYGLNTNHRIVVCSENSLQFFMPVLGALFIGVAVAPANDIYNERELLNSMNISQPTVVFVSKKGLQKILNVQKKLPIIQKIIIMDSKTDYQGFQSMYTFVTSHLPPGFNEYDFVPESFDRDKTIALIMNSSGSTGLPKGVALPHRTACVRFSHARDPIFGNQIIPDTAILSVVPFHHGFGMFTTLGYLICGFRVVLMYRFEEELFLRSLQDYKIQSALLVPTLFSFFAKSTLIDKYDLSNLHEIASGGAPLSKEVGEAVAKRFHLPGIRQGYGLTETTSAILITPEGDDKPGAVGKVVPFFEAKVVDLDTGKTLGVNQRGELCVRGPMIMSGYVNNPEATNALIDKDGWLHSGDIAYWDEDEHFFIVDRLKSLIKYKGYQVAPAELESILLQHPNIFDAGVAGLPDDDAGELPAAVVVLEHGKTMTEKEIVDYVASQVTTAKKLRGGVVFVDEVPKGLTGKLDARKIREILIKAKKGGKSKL
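FLuc 10nM, D-luciferin 10uM, ATP 10uM, Mg acetate 10mM, Tris acetate pH 7.5, Tween/BSA; cpd qHTS; enzyme added last; CCD luminescence.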
SNCA expr inhib: Primary qHTS assay for inhibitors of alpha-synuclein gene (SNCA) expression; HEK-293 SNCA-luciferase knock-in, luminescence, 24 h; Potency, µM (top dose mostly 57.2 µM), without a hit: top-dose activity change, negative = inhibition, hits mostly inhibitors; 140,000 compounds, 0.17% hits; AID 1671194, 2021;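 further: plate controls were DMSO cells for no effect and cell-free wells for full effect; nearly all actives have a fitted effect of over 45% in size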
NIH3T3 tox: Cytotoxic Profiling in NIH 3T3 Cell Line of Diverse Libraries Using Quantitative High-Throughput Screening; NIH 3T3 viability, CellTiter-Glo ATP luminescence, 48-72 h; Potency, µM (top dose mostly 96.7 µM), for the others: at the top dose activity change, negative = cytotoxicity, actives largely listed as inhibitors; 94,000 compounds, 4.3% hits; AID 1345082, 2018; further: nearly all actives have a fitted effect of over 55% in size
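ATP-dependent luminescence (CellTiter-Glo) served as the viability signal for NIH 3T3 cells treated with compound for 48 or 72 hr at 37 °C.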
SNCA viab count: GF-AFC viability counterscreen for inhibitors of alpha-synuclein gene (SNCA) expression | Potency, µM (doses to about 57.1 µM), for the others: at the top dose activity change, negative = cytotoxicity, most hits filed as cytotoxic | 150,000 compounds, 0.12% hits | HEK-293-SNCA-luc viability, GF-AFC fluorescence, 24 h;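 further: 0% = DMSO-treated cells and -100% = medium-only wells without cells; nearly all actives have a fitted effect of over 30% in size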
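HEK-293-SNCA-luc cells (1500/well) plated 24 h, then exposed 24 h to a dilution series; GF-AFC added 30 min at 37C, fluorescence 405/540 nm; normalised to medium-only and DMSO wells, Hill fit.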
An asterisk follows results filed as active; [ ] = remark or other dose. Unless noted, the call rests on the fitted dose curve; in most records, active means well fitted curve in the direction sought with a large enough effect; inconclusive means small, poorly fitted or top-dose-only effect, or another doubt; inactive means no such curve, though single readings can be large; an effect the other way counts as inactive or inconclusive. Unless noted, on the % scale 0 is the no-effect control and ±100 the full control effect; potency means the concentration at half of the fitted maximal effect.

`CCCc1nnc(C[C@@H]2C[C@@H](C(C)C)[C@H](CN3CCN(c4ncccn4)CC3)C=C2C)o1` gave hNpr1 antagonist 2%, HEK cytotox 40µM*, FLuc inh inactive, SNCA expr inhib -26%, NIH3T3 tox inconclusive and SNCA viab count -23%.
Cc1csc(Nc2ccc3c(n2)CN(C)C(=O)CO3)n1 was read as hNpr1 antagonist 1%[70.6 µM], HEK cytotox 18µM*, FLuc inh inactive, SNCA expr inhib inconclusive, NIH3T3 tox 32µM* and SNCA viab count inconclusive.
`CCN1c2cc(C(N)=O)ccc2C(=O)N2CCCCC21` (stereo not given) gave hNpr1 antagonist -4%, HEK cytotox inconclusive, FLuc inh inactive, SNCA expr inhib -20%, NIH3T3 tox -8% and SNCA viab count 21%[12.5 µM].
For CCC(NCc1c(C(=O)N2CCCCCC2)nc2cc(C)ccn12)c1ccc(C)cc1 (stereo not given) the results were hNpr1 antagonist -7%, HEK cytotox 18µM*, FLuc inh inactive, SNCA expr inhib 11%, NIH3T3 tox 45µM* and SNCA viab count -18%.
`CCC(=O)N1CCN(c2nc3c(s2)CC(C(=O)NCc2ccc(C)o2)CC3)CC1` (stereo not given) gave hNpr1 antagonist -3%, HEK cytotox inconclusive, FLuc inh inactive, SNCA expr inhib 4%, NIH3T3 tox inconclusive and SNCA viab count 13%.
For O=C(NCC1CC1)c1cc(-c2cccc(C(F)(F)F)c2)c2cccn2n1 the results were HEK cytotox 28µM*, SNCA expr inhib inconclusive, NIH3T3 tox inconclusive and SNCA viab count -20%.
For Cc1nn(-c2ccccc2)c2c1C(C(C)C)N(C1CCN(C(=O)C3CCCC3)C1)C2=O (stereo not given) the results were HEK cytotox inconclusive and NIH3T3 tox 20µM*.
`COc1ccc(C(=O)Nc2nc3c(s2)C[C@@H]2[C@](C)(CO)[C@H](O)CC[C@@]2(C)[C@@H]3CC(=O)N2CCOCC2)cc1` gave hNpr1 antagonist -5%, HEK cytotox -14%, FLuc inh inactive, SNCA expr inhib 64%, NIH3T3 tox -14% and SNCA viab count 3%.
For COc1ccccc1CCNC(=O)c1nc2cccnc2n(-c2ccccc2OC)c1=O the results were HEK cytotox -23%, SNCA expr inhib 12%, NIH3T3 tox -16% and SNCA viab count -11%.
`COc1ccc(Nc2cc(C(=O)NCCc3ccccc3)c3ccccc3n2)cc1OC` gave SNCA expr inhib -29% and SNCA viab count 20%.
For COc1cccc(Nc2ncc3c(n2)C(C)(C(=O)NC2CCN(C)CC2)CC3)c1 (stereo not given) the results were hNpr1 antagonist -1%[70.6 µM], HEK cytotox 89µM*, FLuc inh inactive, SNCA expr inhib -17%[87.6 µM], NIH3T3 tox inconclusive and SNCA viab count -17%[87.6 µM].
`Cc1noc(C)c1-c1cc2c(cc(C)n2C)c(-c2cccc(CO)c2)n1` gave hNpr1 antagonist -20%[70.6 µM], HEK cytotox inconclusive, FLuc inh inactive, SNCA expr inhib 17%[87.6 µM], NIH3T3 tox 45µM* and SNCA viab count 0%[87.6 µM].
CCOc1ccc(C(=O)N2CCCN(c3cc(-c4ccc(OC)cc4)[nH]n3)CC2)cc1OCC was read as hNpr1 antagonist -6%, HEK cytotox inconclusive, FLuc inh inactive, SNCA expr inhib 0%, NIH3T3 tox -2% and SNCA viab count -9%.
